Assay outcomes: PubChem BioAssay, several laboratories
Most compounds without a hit are left out; they make up all but 27% or so of the library.
CYP2C9 act: human CYP2C9 activators, primary screen, biochemical, luminescence; recombinant CYP2C9, luciferin-H conversion; hits give high values; factor 1 = untreated enzyme, 0 = blocked; activation factor at 5 µM; Cytochrome P450 2C9 (Homo sapiens), P11712; AID 1024, 2008; 1.4% of 96,000 active;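 active = activation factor of 2 or more for CYP2C9 at a 5 µM dose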;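 also: 0 = sulfaphenazole-blocked wells and 1 = vehicle-only wells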
Target sequence (P11712 whole entry, looked up): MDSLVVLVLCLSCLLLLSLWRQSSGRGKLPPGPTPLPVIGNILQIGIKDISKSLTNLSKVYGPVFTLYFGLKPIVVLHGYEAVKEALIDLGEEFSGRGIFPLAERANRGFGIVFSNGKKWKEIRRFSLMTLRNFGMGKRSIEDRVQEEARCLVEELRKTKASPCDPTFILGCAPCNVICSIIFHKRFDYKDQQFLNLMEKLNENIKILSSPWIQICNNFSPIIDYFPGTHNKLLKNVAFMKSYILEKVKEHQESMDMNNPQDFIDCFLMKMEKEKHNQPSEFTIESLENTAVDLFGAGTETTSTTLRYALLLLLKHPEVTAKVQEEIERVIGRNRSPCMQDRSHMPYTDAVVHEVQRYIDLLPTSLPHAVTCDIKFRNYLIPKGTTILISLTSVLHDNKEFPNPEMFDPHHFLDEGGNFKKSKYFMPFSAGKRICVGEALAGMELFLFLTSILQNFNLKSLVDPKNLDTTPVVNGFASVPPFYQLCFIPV
CYP2C19 inh: blockers of cytochrome P450 2C19 activity – biochemical, luminescence, ADME assay, primary screen | P33261 | CYP2C19 Supersomes, luciferin-H EGE luminescence, 30 min | inhibition, % at 5 µM | 21% of 96,000 active;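 active = CYP2C19 inhibition above a set limit at 5 µM in the primary screen, cut at about 50% in these data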;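 also: plate controls were negative control wells for no effect and 2.5 mM tranylcypromine positive control for full effect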
sEH act: soluble epoxide hydrolase activators, primary screen, biochemical, human sEH; Bifunctional epoxide hydrolase 2 (Homo sapiens), P34913; purified human sEH enzymatic activity, activator screen; activation, % at 2 µM; 0.04% of 91,000 active; AID 717, 2007; in the data active = activation above about 37%
sEH inhibitor: soluble epoxide hydrolase inhibitors, primary screen, biochemical, human sEH | inhibition, % at 2 µM | 0.34% of 91,000 active | Bifunctional epoxide hydrolase 2 (Homo sapiens), P34913 | recombinant human sEH enzymatic activity assay; in the data active = inhibition above about 80%
CYP2C19 activ: human CYP2C19 activators, primary screen, biochemical, luminescence | activation factor at 5 µM | recombinant CYP2C19, luciferin-H EGE luminescence; hits give high values; 0 = fully inhibited enzyme, 1 = untreated enzyme | 96,000 tested, under 10 active;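 active = activation factor of at least 2 at 5 µM in the primary screen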;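 also: 0 = wells with 2.5 mM tranylcypromine and 1 = vehicle-only wells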
CYP2C9 inh: blockers of cytochrome P450 2C9 activity – biochemical, luminescence, ADME assay, primary screen | CYP2C9 Supersomes, luciferin-H conversion | inhibition, % at 5 µM | 20% of 96,000 active | AID 777, 2007;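 active = blocking of liver enzyme CYP2C9 beyond about 50% at 5 µM, limit read from the data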
Active calls of the source: *; . = not tested or not shown.

SMILES	CYP2C9 act	CYP2C19 inh	sEH act	sEH inhibitor	CYP2C19 activ	CYP2C9 inh
Cc1ccc(CNC(=O)C23CN(Cc4ccccc4)CC2C(c2ccc([N+](=O)[O-])cc2)=NO3)cc1 (centres undefined)	0.7	58*	-6	6	0.4	33
C=CCN1C(=O)/C(=C2/Sc3ccccc3N2C)SC1=Nc1ccccc1C	0.4	39	5	-3	0.6	56*
Cc1ccc(-c2nnn(CC(=O)N(Cc3ccccc3)C(C(=O)NC3CCCC3)c3ccncc3)n2)o1 (centres undefined)	0.4	45	20	-22	0.5	55*
Cc1ccc(OCC(=O)N(Cc2ccc(N(C)C)cc2)C2CCS(=O)(=O)C2)cc1 (centres undefined)	0.3	54*	4	-7	0.5	68*
CC(C)(C)C(=O)Oc1cc(N)n(S(=O)(=O)c2ccc(F)cc2)n1	0.2	59*	3	-4	0.4	75*
Cc1cc(C)c(S(=O)(=O)NCc2cn3c(C)csc3n2)c(C)c1	1.2	51*	26	-25	0.5	-21
CCOc1cc(C(=O)O/N=C(\N)c2ccc([N+](=O)[O-])cc2)cc(OCC)c1OCC	0.8	5	0	-2	0.9	20
Clc1ccc2[nH]cc(-c3nnnn3-c3ccccc3)c2c1	0.7	37	6	-6	0.6	34
COc1ccc(/C(N)=C/C(=O)C(C)(C)C)cc1	0.6	74*	3	-6	0.3	42
Cc1ccc2c(c1)NCCO2	1.1	16	-2	1	0.8	-8
O=C(NOC(=O)c1ccccc1Cl)c1cccs1	0.5	-10	9	-9	1.1	51*
O=C(c1ccco1)N1CCCN(C(=O)c2ccco2)CC1	1.2	15	9	-9	0.8	-19
NC(=O)c1ccc(C(F)(F)F)n(Cc2cccc(Cl)c2)c1=O	0.7	56*	-3	3	0.4	25
O=S(=O)(c1ccc(OCC(O)CN2CCCC2)cc1)N1CCOCC1 (centres undefined)	0.6	0	-2	5	1	38
COc1ccc(-c2ccc(=O)n(CC(=O)N3CCN(c4ccccc4OC)CC3)n2)cc1	.	.	9	-10	.	.
COc1cc2c(cc1OC)C(SC)=NC(C)(C)C2	.	.	3	0	.	.
CC(NS(=O)(=O)c1ccc(CCC(=O)N2CCN(C)CC2)cc1)c1ccccc1 (centres undefined)	0.9	41	19	-14	0.6	14
CCOC(=O)Cc1cc(OC)c(OC)cc1Cc1cc(OC)c(OC)cc1CC(=O)OCC	0.8	55*	-4	6	0.4	23
CCCn1c(SCC(=O)c2cc(OC)ccc2OC)nnc1-c1ccco1	0.5	97*	2	-5	0	46
CCOc1ccc(S(=O)(=O)NN)cc1	1	16	-9	12	0.8	1
O=c1c2ccccc2nc2n1C(CSCc1ccc(Cl)cc1Cl)CS2 (centres undefined)	0.8	64*	-11	10	0.4	22
CCOc1ccc2[nH]c(S(=O)(=O)CC)nc2c1Cl	0.6	-14	-6	11	1.1	36
CCOC(=O)C1=C(C)N=C2SCCC(=O)N2C1c1ccc(C(=O)OC)cc1 (centres undefined)	0.8	68*	3	-5	0.3	22
COc1ccc2nc(SCC(=O)Nc3ccc(S(=O)(=O)N4CCCC4)cc3)c(C#N)cc2c1	0.1	22	-58	57	0.8	91*
O=C(COc1ccc(S(=O)(=O)NC2CCCCC2)cc1)N1CCN(c2cccc(Cl)c2)CC1	0.7	-14	2	0	1.1	32
SMILES	CYP2C9 act	CYP2C19 inh	sEH act	sEH inhibitor	CYP2C19 activ	CYP2C9 inh
Cc1cc(OCC(=O)Nc2ccc(F)c(F)c2)nc(C(C)C)n1	0.8	73*	3	-4	0.3	17
CCOC(=O)C1=C(C)N=C2SC(C)C(=O)N2C1c1ccc(C(=O)OC)cc1 (centres undefined)	0.4	73*	-4	5	0.3	58*
COc1cc(C2C(C(=O)N3CCOCC3)=C(C)NC3=C2C(=O)CCC3)ccc1OC(C)=O (centres undefined)	1	-1	12	-9	1	-2
CC1CCN(S(=O)(=O)c2cc(Cl)ccc2Br)CC1	3.1*	98*	10	-9	0	-213
O=C(NCc1cccs1)C1CC(=O)N(c2ccc(F)cc2)C1 (centres undefined)	1.5	59*	6	-5	0.4	-50
COc1ccc(-c2cc(C(F)(F)F)c3c(=O)n(-c4ccccc4)[nH]c3n2)cc1	0.4	-5	-6	6	1	63*
OC(COc1ccc2cc(Br)ccc2c1)CN1CCOCC1 (centres undefined)	.	.	-2	4	.	.
Cc1[nH]nc2c1/C(=N/O)CC(c1ccccc1)C2 (centres undefined)	0.6	74*	13	-12	0.3	45
CS(=O)(=O)N1CCN(c2ccccc2NC(=O)Cc2ccccc2)CC1	0.5	62*	-6	6	0.4	50
COC(=O)C1(C(F)(F)F)N=C2Sc3ccccc3N2C(N2CCOCC2)=N1 (centres undefined)	0.9	23	1	-2	0.8	8
N#Cc1ccccc1Cn1c(=O)n(C2CCCC2)c(=O)c2ccccc21	0	86*	-11	8	0.1	96*
O=C(NCCSc1ccc(Cl)cc1)c1ccco1	0.5	84*	12	-10	0.2	51*
O=C(O)c1cc(-c2ccccn2)n[nH]1	1.1	-14	0	0	1.1	-9
CC(CC(=O)O)CC(=O)Nc1ccccc1C(=O)O (centres undefined)	1.2	-18	-2	4	1.2	-18
C=C(C)COc1ccc(-c2n[nH]c(C)c2Oc2ccccc2OC)c(O)c1	0.2	81*	17	-18	0.2	81*
O=C(CSc1nnc(-c2ccccn2)n1Cc1ccccc1)NC1CCCC1	0.7	38	4	-2	0.6	33
N#CCCN1CCN(S(=O)(=O)c2ccc(S(=O)(=O)NC3CCCC3)cc2)CC1	1.2	-2	9	-9	1	-23
O=C(NCc1ccccn1)C1CCCN(S(=O)(=O)c2cccc3nsnc23)C1 (centres undefined)	1	-13	10	-9	1.1	-3
O=C(NC1CCCC1)C1CC1c1ccccc1 (centres undefined)	0.4	73*	5	-6	0.3	63*
COc1ccc(OC)c(S(=O)(=O)Nc2ccc(OCC(=O)O)cc2)c1	1	-4	7	-7	1	2
CN1CC(=O)Nc2ccc(F)cc2C1=O	1.1	0	5	-4	1	-10
COc1cccc(CNC(=O)C2CCN(S(=O)(=O)c3c(C)nn(C)c3C)CC2)c1	1.3	4	-23	22	1	-28
CCOc1ccc(NC(=O)C2CCN(c3nnnn3-c3ccccc3)CC2)cc1	.	.	-17	17	.	.
CS(=O)(=O)NCCOc1ccc(S(=O)(=O)N2CCCc3ccccc32)cc1	2.1*	75*	2	-2	0.2	-111
O=C(c1ccccc1)c1cncc(Br)c1	0.9	11	-2	4	0.9	7
Fc1ccc(COc2ccc(Br)cc2CNCc2ccncc2)cc1	0.1	99*	1	0	0	89*
